Assay results published in the supplement of paper PMC7156485.
Structures can show the parent of a compound that is named as a salt. ± gives the standard deviation of the averaged measurements.

Tested on: HCC1569
Assay: cell number relative to DMSO (% of DMSO); higher = more cells (less growth inhibition / toxicity)
Conditions: concentration: 10 µM; 24 h
How it was run: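 Cells were seeded at 800 per well in 384-well plates with RPMI containing 10% FBS; both HCC1569 and TDF lines were used. Compounds were added at 10 µM for 24 h at 37 °C, in triplicate, before fixation in 3.7% formaldehyde and staining with a rabbit anti-H1.0 antibody, an AlexaFluor 647 secondary and DAPI. H1.0 nuclear intensity or cell number is reported as percent of the plate control using the median of replicates, and HCC1569 values were smoothed for positional effects.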
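Note: TDF denotes transformed human dermal fibroblasts of mesenchymal origin.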

SMILES | cell number
CCCCCCCCCCCCCCC(F)C(=O)O (centres undefined) [2-Fluoropalmitic acid] | 105
CC(C)(C)NCC(O)c1cc(O)cc(O)c1.CC(C)(C)NCC(O)c1cc(O)cc(O)c1.O=S(=O)(O)O (centres undefined) [Terbutaline hemisulfate] | 106
COc1cc(-c2oc3cc(O)ccc3c(=O)c2O)ccc1O [Geraldol] | 85.9
COc1cc2nc(N3CCN(C(=O)c4ccco4)CC3)nc(N)c2cc1OC.Cl [Prazosin.HCl] | 107
OCC1OC(n2cnc3c(NC4CC5CCC4C5)ncnc32)C(O)C1O (centres undefined) | 99.1
CC(CCc1ccc(O)cc1)NCCc1ccc(O)c(O)c1.Cl (centres undefined) [Dobutamine hydrochloride] | 101
Nc1c(C(=O)O)c2nc3c(C(=O)O)cccc3oc-2cc1=O [2-amino-3-oxo-3H-phenoxazine-1,9-dicarboxylic acid] | 92
Nc1nc(Cl)nc2c1ncn2C1OC(CO)C(O)C1O (centres undefined) [2-Chloroadenosine] | 99.3
OC(Cn1cncn1)(Cn1cncn1)c1ccc(F)cc1F [Fluconazole] | 102
CN(CCOc1ccc(CC2SC(=O)NC2=O)cc1)c1ccccn1.O=C(O)C=CC(=O)O (centres undefined) [Rosiglitazone maleate] | 103
CC1CCC2C(C)(CO)C(O)CCC2(C)C12CCC(CO)(CCO)O2 (centres undefined) [Lagochiline] | 98.2
O=C(Nc1ccc(Oc2ccnc3[nH]ccc23)c(F)c1)c1cccn(-c2ccc(F)cc2)c1=O | 102
O=C(O)c1cc(=O)c2ccc(Cl)cc2[nH]1 [7-Chlorokynurenic acid] | 96.9
Cn1cnc2c1c(=O)[nH]c(=O)n2C [Theobromine] | 104 ± 3
Cc1cnc(Nc2ccc(N3CCN(C)CC3)cc2)nc1Nc1cccc(S(=O)(=O)NC(C)(C)C)c1 | 31.4
CCCOC(=O)c1c(-c2ccccc2)nc(CC)c(C(=O)SCC)c1CCC | 102
O=c1onc2cnc3ccccc3n12 | 101

SMILES | cell number
CN1C2CCC1CC(OC(c1ccccc1)c1ccccc1)C2.CS(=O)(=O)O (centres undefined) [Benztropine mesylate] | 97.2
CC(O)C(=O)C1=Nc2c([nH]c(N)nc2=O)NC1 (centres undefined) [Sepiapterin] | 105
C=C(c1ccc(C(=O)O)cc1)c1cc2c(cc1C)C(C)(C)CCC2(C)C [Bexarotene] | 104
CC(O)(P(=O)([O-])O)P(=O)([O-])O [Etidronate] | 101
CC(C)=CCC(O)C1=CC(=O)c2c(O)ccc(O)c2C1=O (centres undefined) [Shikonin] | 27
COc1ccc2c(c1)c(CC(=O)N1CCOCC1)c(C)n2C(=O)c1ccc(Cl)cc1 [Indomethacin morpholinylamide] | 105
CNNCc1ccc(C(=O)NC(C)C)cc1 [Procarbazine] | 102
CN(c1ncccc1CNc1nc(Nc2ccc3c(c2)CC(=O)N3)ncc1C(F)(F)F)S(C)(=O)=O | 54.6
CC12C=CC(=O)C=C1CCC1C2C(=O)CC2(C)C1CCC2(O)C(=O)CO (centres undefined) [Prednisone] | 101
Cl.O=C(O)C1=CCCN(CCON=C(c2ccccc2)c2ccccc2)C1 [NO-711 hydrochloride] | 100
O=C1Nc2ccccc2C1=Cc1c(Cl)[nH]c2ccccc12 [Cdk1 Inhibitor] | 56.6
OC[C@@H](O)[C@H]1NC[C@@H](O)[C@H]1O [1,4-Dideoxy-1,4-imino-D-mannitol hydrochloride] | 99.9
Cc1cc(C)c(NC(=O)CC(CC(=O)[O-])c2cccc3ccccc23)c(C(=O)N2CCC3(CCCC3)CC2)c1.[Na+] (centres undefined) | 105
NC(=O)c1ccc(-c2nc(-c3ccc4c(c3)OCO4)c(-c3ccccn3)[nH]2)cc1 | 95.7
O=c1ccc2ccc(O)c(O)c2o1 [7,8-dihydroxy-2H-chromen-2-one] | 99.2
CCN1CCN(c2cc3c(cc2F)c(=O)c(C(=O)O)cn3C2CC2)CC1 [Enrofloxacin] | 101
CC(C)=CCC(OC(=O)C=C(C)C)C1=CC(=O)c2c(O)ccc(O)c2C1=O (stereo not drawn) [Shikonin beta,beta-dimethylacrylate] | 25.4
